The target of this experiment is EPHB3. The experiment in a line: pooled miR-30 sensor sort-seq; sequence = guide strand. Conditions: shRNA.
Turning to TAGCAGAAGTGAACTTCCGATA, the sensor-assay potency score (higher = more potent) is -0.801. With TACTGCTGCAGCTTCTCCGTGT, the sensor-assay potency score (higher = more potent) was found to be 0.38. Next, TACTTCATCTCGTAGTCCAGGA: -0.409; TTGCTGTTGACAAGGATGTTGC: -0.897; TTCATCTGGCTGGTCACTGTGG: -0.423. As for TCTCCGTGTACTCCGAATCAGA, the sensor-assay potency score (higher = more potent) is -1.2. As for ATGACAATTCCGTAGCTCCAGA, the sensor-assay potency score (higher = more potent) was -1.32. Next, TTGCAGTAGAGCTTGAGTGGCA: -0.145; TTGTCATCACAGCGTGAGCAGG: -1.61; AACTGGTGTAGGTAGGATCGGA: -0.385.

TTGAGCTCCACGTAGACCCGCT: the sensor-assay potency score (higher = more potent) was determined as 0.189. Turning to TTGCAGATGACATTGTACAGGA, the sensor-assay potency score (higher = more potent) was -0.122. The sequence TTACACACCTGGTATGTGCGGA gave a sensor-assay potency score (higher = more potent) of 0.227. Next, TTGTACAGGAGGTCATCCCGGC: -0.315. TCGTAGTCCAGGATGACTCCGT: the sensor-assay potency score (higher = more potent) was -0.375. Consider TGAGGTTTCATTCACATTGGAG, for which the sensor-assay potency score (higher = more potent) is -0.889. For TCACATTGGAGATCACACCTCG, the sensor-assay potency score (higher = more potent) was found to be 0.593. TATGACAGCACCAAGGGCGGGG: the sensor-assay potency score (higher = more potent) was -0.054. On to TTGTTCTGGCTTGACTCGCGCA, for which the sensor-assay potency score (higher = more potent) is -0.743. In the case of TAGTCCAGGATGACTCCGTTGG, the sensor-assay potency score (higher = more potent) is -0.557. As for TTGTGGTCTCAAACTCGGCAGG, the sensor-assay potency score (higher = more potent) was -1.08. Turning to ATTGCGGATGAGCTTGTCCAGG, the sensor-assay potency score (higher = more potent) was -1.31. Take TCACCAACTGTCGTGAAGGTTG: the sensor-assay potency score (higher = more potent) was -0.896.
Further: reference of the scale not given here.
